Results filed as inconclusive are left out. Calls of active or inactive are those of the source. The call rests on the fitted dose curve; in most records, active means well fitted curve in the direction sought with a large enough effect; inconclusive means small, poorly fitted or top-dose-only effect, or another doubt; inactive means no such curve, though single readings can be large or run the other way.
What follows are compounds tested against Polyunsaturated fatty acid lipoxygenase ALOX15 (Homo sapiens) (UniProt P16050) (assay: Counterscreen qHTS for inhibitors of human arachidonate 12S-lipoxygenase (ALOX12): ALOX15 Assay). Conditions: purified ALOX15 enzyme activity; series mostly up to 110 µM; activity change, negative = inhibition: at the top concentration.
How it was run: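 Purified human ALOX15 (15hLO-1) at 40 nM in 25 mM HEPES, 0.01% Triton X-100, pH 7.5, preincubated with compound 15 min at RT. Then 50 uM arachidonic acid for 30 min; hydroperoxide detected by Fe-xylenol orange as the 573/405 nm absorbance ratio.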
Further: 0% is about no effect.

Chain of Polyunsaturated fatty acid lipoxygenase ALOX15 (Homo sapiens) (P16050 whole entry, looked up): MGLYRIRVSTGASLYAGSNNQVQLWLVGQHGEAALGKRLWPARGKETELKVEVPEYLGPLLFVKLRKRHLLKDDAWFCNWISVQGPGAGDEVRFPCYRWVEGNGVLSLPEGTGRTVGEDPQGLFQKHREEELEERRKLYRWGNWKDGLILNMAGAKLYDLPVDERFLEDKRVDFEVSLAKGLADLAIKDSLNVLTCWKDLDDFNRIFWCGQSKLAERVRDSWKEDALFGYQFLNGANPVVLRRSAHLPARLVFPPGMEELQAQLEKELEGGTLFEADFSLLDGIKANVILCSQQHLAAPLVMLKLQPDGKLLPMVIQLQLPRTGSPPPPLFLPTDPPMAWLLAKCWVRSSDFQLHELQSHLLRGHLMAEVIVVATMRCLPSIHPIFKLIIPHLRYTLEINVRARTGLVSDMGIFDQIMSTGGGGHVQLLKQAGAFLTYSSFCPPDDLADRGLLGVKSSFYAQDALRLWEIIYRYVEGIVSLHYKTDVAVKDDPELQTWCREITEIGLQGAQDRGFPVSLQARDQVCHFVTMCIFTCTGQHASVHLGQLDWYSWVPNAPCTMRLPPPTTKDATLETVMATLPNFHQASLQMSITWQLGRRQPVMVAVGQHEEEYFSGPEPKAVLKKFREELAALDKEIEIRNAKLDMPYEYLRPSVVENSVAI

SMILES	activity change, negative = inhibition
CCOCCNc1ncnc2c1CN(C1CCCNCC1)C(=O)CN2C (stereo not drawn)	-14.8% (inactive)
COc1ccc(OC2CN(Cc3ccc(F)cc3)C2)cc1	0.696% [at 146 µM] (inactive)
Cc1ccc(CN2CC3(Cc4ccccc4NC3=O)C2)cc1	67.4% [at 146 µM] (inactive)
COc1ccc(N2CC3CCC(C2)N3[S+](C)(=O)[O-])cc1	-3.15% [at 146 µM] (inactive)
COc1ccc(C(=O)N2CC(Oc3ccc4c(c3)OCO4)C2)cc1	10.5% [at 146 µM] (inactive)
O=C(C1CCCC1)N1Cc2ccccc2CC2(CCN(Cc3cccnc3)C2)C1 (stereo not drawn)	-8.8% (inactive)
O=C(O)c1ccc(-c2cnccn2)cc1	-14.5% [at 233 µM] (inactive)
Cc1cccc(N2Cc3c(NCCCOC(C)C)ncnc3N(C)CC2=O)c1	12.9% (inactive)
COCCNC(=O)c1cc(-c2ccc(OC)cc2)nc2onc(C3CCNC3)c12 (stereo not drawn)	-22.4% (inactive)
O=C(N1CCCCC1)N1CCCC1c1nnc2n1CCNC2 (stereo not drawn)	-11.3% (inactive)
CCNc1ncnc2c1CN(C1CCCNCC1)C(=O)CN2C (stereo not drawn)	-7.53% [at 146 µM] (inactive)
CC(=O)N1CCCC2(CC(c3ccccn3)=NO2)C1 (stereo not drawn)	-18.8% [at 233 µM] (inactive)
O=c1n(-c2cccc(Cl)c2)nc2n1CCN([S+](=O)([O-])c1ccccc1)C2	-1.83% (inactive)
O=C(c1cc(C2CC2)nc2onc(C3CCCN3)c12)N1CCOCC1 (stereo not drawn)	-29.9% (inactive)
CNCc1cccc(Oc2ccccc2)c1	-15.4% [at 146 µM] (inactive)
O=C(N1CCCCC1)N1CCN(c2ccc(Cl)nn2)C(=O)C1	-15.7% [at 146 µM] (inactive)
O=C(N1CCOCC1)N1CCN(c2ccc(Cl)nn2)C(=O)C1	-10.6% [at 146 µM] (inactive)
O=C1c2ccccc2CN1C1CCN(Cc2cccc3ccccc23)CC1	-4.22% (inactive)
CC1CCCN(c2ncnc3c2CN(C2CCCNCC2)C(=O)CN3C)C1 (stereo not drawn)	-9.24% (inactive)

SMILES	activity change, negative = inhibition
O=C(NCc1ccc(Cl)nc1)c1cnn2c1CN(C(=O)c1ccccc1)CC2	0.165% (inactive)
COc1ccc(CN2CCCC23Cc2ccccc2CNC3=O)c(O)c1 (stereo not drawn)	-18.1% [at 146 µM] (inactive)
O=C1Nc2ccccc2CN(CC2CCCCC2)C12CCNCC2	-14.5% (inactive)
Cc1ccc(-c2cccc(CN)c2)cc1Cl	-12.2% [at 146 µM] (inactive)
N#Cc1cccnc1-c1cccc(C(=O)O)c1	-10.8% [at 146 µM] (inactive)
CNCc1cccn1C	-3.02% [at 233 µM] (inactive)
COc1ccc(-c2nc(C3CC3)nc3c2CCN(Cc2ccc(C#N)cc2)CC3)cc1	29.1% (inactive)
CNCc1ccccc1C(F)(F)F	-27.6% [at 233 µM] (inactive)
CN1CC(=O)N(C2CCCNCC2)Cc2c1ncnc2N1CCC(N2CCCCC2)CC1 (stereo not drawn)	5.5% (inactive)
O=C1NC2(Cc3ccccc31)CN(C(=O)c1ccccc1)C2	-8.74% [at 146 µM] (inactive)
CC(=O)N1Cc2ccccc2CC2(CCN(Cc3ccncc3)C2)C1 (stereo not drawn)	-26.4% [at 146 µM] (inactive)
O=C(N1CCCC1)N1CCn2c(nnc2-c2cncc(Br)c2)C1	-11.1% (inactive)
CN1CC(=O)N(C2CCCNCC2)Cc2c1ncnc2N1CCC(N2CCCC2)CC1 (stereo not drawn)	3.04% (inactive)
COc1ccc(C(=O)N2CCOC3(CCN(C(=O)CN)CC3)C2)cc1	-8.06% (inactive)
NCc1cccc(-c2ccc(F)cc2F)c1	-16.3% [at 146 µM] (inactive)
O=C(c1ccncc1)N1CCN(c2ccc(Cl)nn2)C(=O)C1	-6.67% [at 146 µM] (inactive)
C[S+](=O)([O-])N1CC2ON=C(C(=O)NCCc3ccc(Cl)cc3)C2C1 (stereo not drawn)	-3.95% (inactive)
Cc1cc(C)c(CN2CCC3(Cc4ccccc4CNC3=O)C2)c(C)c1 (stereo not drawn)	-19% (inactive)
CS(=O)(=O)N1CCC2(CC1)CN(Cc1ccc(O)cc1)Cc1ccccc1O2	-7.74% (inactive)

Reference: PubChem BioAssay AID1671192 (National Center for Advancing Translational Sciences (NCATS), 2021)
